Experiments:
Settings in all cases: concentration: 1 μM, replicates: in singlicate; n = 1
[1] = tested on: RPS6KA5(Kin.Dom.2-C-terminal)
[2] = tested on: T1, RSK1(Kin.Dom.1-N-terminal)
T1 construct: gene RPS6KA1

[3] = tested on: T2, RSK1(Kin.Dom.2-C-terminal)
T2 construct: gene RPS6KA1

[4] = tested on: T3, RSK2(Kin.Dom.1-N-terminal)
T3 construct: gene RPS6KA3

[5] = tested on: T4, RSK2(Kin.Dom.2-C-terminal)
T4 construct: gene RPS6KA3

[6] = tested on: T5, RSK3(Kin.Dom.1-N-terminal)
T5 construct: gene RPS6KA2

[7] = tested on: T6, RSK3(Kin.Dom.2-C-terminal)
T6 construct: gene RPS6KA2

[8] = tested on: T7, RSK4(Kin.Dom.1-N-terminal)
T7 construct: gene RPS6KA6

[9] = tested on: T8, RSK4(Kin.Dom.2-C-terminal)
T8 construct: gene RPS6KA6

S6K1 = tested on: S6K1
SBK1 = tested on: SBK1
SGK2 = tested on: SGK2
SGK3 = tested on: SGK3
SGK = tested on: SGK
SIK2 = tested on: SIK2
SIK = tested on: SIK
SLK = tested on: SLK
SNARK = tested on: T9, SNARK
T9 construct: gene NUAK2

SNRK = tested on: SNRK
SRC = tested on: SRC
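Also: KINOMEscan kinase panel screen.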

Structure (SMILES): Cc1cccc(-c2nc(Nc3ccc4[nH]nnc4c3)c3ccccc3n2)n1 [GW867587]
- %Inh [1]: 0%
- %Inh [2]: 0%
- %Inh [3]: 16%
- %Inh [4]: 12%
- %Inh [5]: 0%
- %Inh [6]: 0%
- %Inh [7]: 12%
- %Inh [8]: 0%
- %Inh [9]: 0%
- %Inh (S6K1): 0%
- %Inh (SBK1): 0%
- %Inh (SGK2): 0%
- %Inh (SGK3): 0%
- %Inh (SGK): 0%
- %Inh (SIK2): 0%
- %Inh (SIK): 0%
- %Inh (SLK): 0%
- %Inh (SNARK): 0%
- %Inh (SNRK): 0%
- %Inh (SRC): 26%

Structure (SMILES): Cl.O=S(=O)(c1cccc(F)c1)c1ccc(Nc2ncnc3cc(Br)sc23)cc1Cl [GSK306886]
- %Inh [1]: 4%
- %Inh [2]: 17%
- %Inh [3]: 17%
- %Inh [4]: 0%
- %Inh [5]: 0%
- %Inh [6]: 0%
- %Inh [7]: 31%
- %Inh [8]: 0%
- %Inh [9]: 14%
- %Inh (S6K1): 0%
- %Inh (SBK1): 0%
- %Inh (SGK2): 0%
- %Inh (SGK3): 6%
- %Inh (SGK): 0%
- %Inh (SIK2): 0%
- %Inh (SIK): 0%
- %Inh (SLK): 8%
- %Inh (SNARK): 14%
- %Inh (SNRK): 0%
- %Inh (SRC): 0%

Structure (SMILES): COc1ccc(NC(=O)c2ccc(-c3cc(-c4nnc(C)o4)ccc3C)cc2)cc1 [GW595885]
- %Inh [1]: 0%
- %Inh [2]: 17%
- %Inh [3]: 0%
- %Inh [4]: 0%
- %Inh [5]: 0%
- %Inh [6]: 0%
- %Inh [7]: 0%
- %Inh [8]: 0%
- %Inh [9]: 5%
- %Inh (S6K1): 4%
- %Inh (SBK1): 26%
- %Inh (SGK2): 2%
- %Inh (SGK3): 0%
- %Inh (SGK): 1%
- %Inh (SIK2): 0%
- %Inh (SIK): 0%
- %Inh (SLK): 10%
- %Inh (SNARK): 0%
- %Inh (SNRK): 0%
- %Inh (SRC): 0%

Structure (SMILES): O=C(c1ccc(-c2cc(-c3c[nH]nc3-c3ccccn3)ccn2)cc1)N1CCCC1 [GW792479]
- %Inh [1]: 11%
- %Inh [2]: 4%
- %Inh [3]: 0%
- %Inh [4]: 14%
- %Inh [5]: 39%
- %Inh [6]: 0%
- %Inh [7]: 12%
- %Inh [8]: 0%
- %Inh [9]: 19%
- %Inh (S6K1): 7%
- %Inh (SBK1): 0%
- %Inh (SGK2): 8%
- %Inh (SGK3): 0%
- %Inh (SGK): 0%
- %Inh (SIK2): 12%
- %Inh (SIK): 19%
- %Inh (SLK): 3%
- %Inh (SNARK): 0%
- %Inh (SNRK): 0%
- %Inh (SRC): 17%

Structure (SMILES): Nc1nc(-c2cccnc2)c(-c2ccnc3ccccc23)s1 [GW684083]
- %Inh [1]: 0%
- %Inh [2]: 11%
- %Inh [3]: 22%
- %Inh [4]: 3%
- %Inh [5]: 27%
- %Inh [6]: 8%
- %Inh [7]: 0%
- %Inh [8]: 0%
- %Inh [9]: 79%
- %Inh (S6K1): 18%
- %Inh (SBK1): 17%
- %Inh (SGK2): 9%
- %Inh (SGK3): 0%
- %Inh (SGK): 45%
- %Inh (SIK2): 0%
- %Inh (SIK): 4%
- %Inh (SLK): 18%
- %Inh (SNARK): 0%
- %Inh (SNRK): 0%
- %Inh (SRC): 2%

Reference: PMC5540273 (PLoS ONE, 2017)
